Assay outcomes (PubChem BioAssay)
This excerpt belongs to a sample that is enriched for hits.
KDM5B inhibitor: Primary screen for KDM5B Histone Demethylases FDH-coupled qHTS; KDM5B demethylase, FDH-coupled NADH fluorescence (FDH is formaldehyde dehydrogenase); Potency, µM (highest dose often 57.7 µM), usual class: inhibitors; Lysine-specific demethylase 5B (Homo sapiens), Q9UGL1; 220,000 compounds, 2.6% hits; active = well fitted inhibition curve with a large enough effect; also: 0% is about no effect; nearly all actives have a fitted effect of over 70% in size
Target sequence (Q9UGL1 whole entry, looked up): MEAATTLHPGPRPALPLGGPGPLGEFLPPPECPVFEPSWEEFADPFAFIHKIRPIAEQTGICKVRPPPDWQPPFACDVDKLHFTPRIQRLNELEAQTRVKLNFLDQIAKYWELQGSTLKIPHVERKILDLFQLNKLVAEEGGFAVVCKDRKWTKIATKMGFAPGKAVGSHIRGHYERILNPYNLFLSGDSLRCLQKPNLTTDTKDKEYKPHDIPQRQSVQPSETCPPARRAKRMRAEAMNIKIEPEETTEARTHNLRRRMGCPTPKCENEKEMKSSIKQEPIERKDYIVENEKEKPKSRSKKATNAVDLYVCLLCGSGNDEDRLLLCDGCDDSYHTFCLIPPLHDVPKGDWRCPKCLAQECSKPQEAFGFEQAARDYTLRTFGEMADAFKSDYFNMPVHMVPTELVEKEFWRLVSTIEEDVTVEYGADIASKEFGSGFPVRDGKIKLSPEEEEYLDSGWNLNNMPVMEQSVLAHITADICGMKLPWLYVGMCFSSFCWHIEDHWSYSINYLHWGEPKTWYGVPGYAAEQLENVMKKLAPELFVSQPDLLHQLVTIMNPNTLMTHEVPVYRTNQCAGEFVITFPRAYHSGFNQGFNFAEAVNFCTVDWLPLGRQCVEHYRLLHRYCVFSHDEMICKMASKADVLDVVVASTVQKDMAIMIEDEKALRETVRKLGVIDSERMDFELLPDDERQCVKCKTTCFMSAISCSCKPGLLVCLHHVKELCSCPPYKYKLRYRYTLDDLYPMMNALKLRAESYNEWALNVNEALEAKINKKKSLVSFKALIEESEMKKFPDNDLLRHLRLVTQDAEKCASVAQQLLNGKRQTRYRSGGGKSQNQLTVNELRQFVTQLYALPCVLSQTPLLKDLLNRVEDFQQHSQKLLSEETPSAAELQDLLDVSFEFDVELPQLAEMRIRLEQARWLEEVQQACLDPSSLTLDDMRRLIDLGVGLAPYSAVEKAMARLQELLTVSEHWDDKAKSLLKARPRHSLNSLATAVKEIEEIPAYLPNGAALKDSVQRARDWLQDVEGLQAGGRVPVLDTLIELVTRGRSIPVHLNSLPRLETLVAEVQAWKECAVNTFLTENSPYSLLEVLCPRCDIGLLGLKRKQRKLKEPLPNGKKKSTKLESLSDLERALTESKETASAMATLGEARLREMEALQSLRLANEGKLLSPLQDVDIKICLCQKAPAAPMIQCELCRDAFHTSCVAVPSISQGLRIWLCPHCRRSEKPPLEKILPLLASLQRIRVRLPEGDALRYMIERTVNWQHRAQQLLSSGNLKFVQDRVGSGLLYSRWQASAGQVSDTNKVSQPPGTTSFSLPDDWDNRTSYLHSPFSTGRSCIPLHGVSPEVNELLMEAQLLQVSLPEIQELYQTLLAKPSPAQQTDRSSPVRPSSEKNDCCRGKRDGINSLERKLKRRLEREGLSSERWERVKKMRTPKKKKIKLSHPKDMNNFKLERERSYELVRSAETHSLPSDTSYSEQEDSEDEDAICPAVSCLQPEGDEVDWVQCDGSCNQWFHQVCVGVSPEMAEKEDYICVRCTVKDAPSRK
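Inhibition is measured as reduced NADH fluorescence generation from FDH coupling to formaldehyde release. Truncated KDM5BΔAP at 200 nM final acts on H3K4me3 peptide (12.5 µM in substrate mix) in pH 7.5 HEPES buffer with Tween-20, 30 min, room temperature.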
An asterisk follows results filed as active; i = inactive. Potency is read from the fitted curve at half-maximal effect.

SMILES	KDM5B inhibitor
CCC1(O)CCC12CCN(C(=O)c1cccs1)CC2 (stereo not given)	i
Cc1cc2cc(C(=O)O)ccc2o1	i
NC(=O)COc1ccc(C(=O)N[C@@H]2CN(Cc3ccccn3)CCC[C@H]2O)cc1	31.6µM*
Cc1ccc(-c2noc([C@@H]3CCCN3C(=O)CCCc3ccccc3)n2)cc1	i
CC(C)(C)c1ccc(NC(=O)c2ccc(C(F)(F)F)nc2)cc1	i
COC(=O)C(NC(=O)c1ccccc1)(Nc1nc(C2CC2)cs1)C(F)(F)F (stereo not given)	i
CCc1cccc(NC(=O)Cn2c(-c3cnccn3)nc(C)c(C)c2=O)c1	i
COc1ccc(C(=O)NCCn2ccn3nc(-c4ccc(F)cc4)cc3c2=O)cc1OC	i
CC(C)c1ccc(CC(=O)N2CCCc3ncc(C(=O)Nc4ccccn4)cc32)cc1	i
Cc1ccc2nc(-c3ccccc3)cc(C(=O)NCCCn3ccnc3)c2c1	i
Cc1ncn(CC(=O)N[C@H]2CCOC[C@H]2C2CCOCC2)c1C	i
N#Cc1ccccc1COC(=O)COc1ccc2c(c1)CCC2	i
O=C1C[C@@H]2CCN(C(=O)NC3CCCCC3)C[C@@H]2CCN1Cc1ccc2c(c1)OCO2	i
CN(CC(=O)Nc1cccc(F)c1)C(=O)CCc1ncc(-c2ccc(Cl)cc2Cl)o1	i
O=c1oc2ccc(Br)cc2cc1-c1csc(Nc2c(F)cccc2F)n1	i
CCc1ccc(C(=O)N2CCn3nc(C(O)c4ccccc4)cc3C2)s1 (stereo not given)	i
Cc1cccc(-c2ocnc2C(=O)Nc2ccccc2C)c1	i
O=C(COC(=O)C1CC(=O)N(c2nc(-c3ccc(Cl)cc3)cs2)C1)c1ccc(Cl)cc1 (stereo not given)	i
O=C(NC1CC1)c1cnn2ncccc12	31.6µM*
COc1cccc(C2=C(C(C)=O)Sc3nnc(-c4ccccc4)n3N2C(C)=O)c1	i
COc1ccc(-c2noc(CSc3nc(C4CC4)n(-c4ccccc4)n3)n2)cc1OC	i
O=C(Cn1cnc2cc(Cl)ccc2c1=O)N(C1CCCC1)C1CCS(=O)(=O)C1 (stereo not given)	i
CCn1cc2c3c(cccc31)CN(C(=O)c1ccc(OC)c(F)c1)CC2	31.6µM*
O=C(C1CCCCn2nnnc21)N1CCc2nc(-c3cccnc3)[nH]c2C1 (stereo not given)	i
O=C1COc2ccc(-c3ccncc3)nc2CN1Cc1ccccc1	35.5µM*
SMILES	KDM5B inhibitor
NC(=O)CCNc1ccccc1	i
COc1ccc(-c2noc([C@@H]3CCCN3C(=O)c3ccc(Cl)cc3)n2)cc1	i
CC(C)C(NS(=O)(=O)c1ccccc1)c1cccs1 (stereo not given)	i
C=CCNC(=O)NC(=O)COC(=O)Cc1cccc(C(F)(F)F)c1	i
COc1ccc(-c2cc(C(F)(F)F)nc(SCCC(=O)N3CCCC3)n2)cc1	i
CC(=O)c1cccc(NC(=O)O[C@@H]2CO[C@H]3[C@@H]2OC[C@@H]3Nc2nccc(C3CCCC3)n2)c1	i
CCOc1ccc(C(=O)NC2CCN(c3cc(-c4ccc(F)cc4)[nH]n3)CC2)cc1OCC	i
COc1ccc(-c2ccc(=O)n(CC(=O)N3CCCC3)n2)c(F)c1	i
COc1ccc(C(=O)N[C@@H]2CN(Cc3ccccn3)C[C@H]2CN(C)C)cc1F	i
CS(=O)(=O)N[C@H]1C[C@H]2C(=O)Nc3ccc(-c4ccc5c(c4)OCO5)cc3C(=O)N2C1	i
Cc1cccc(CN2CCCC(O)(CN3CCNC(=O)C3(C)C)C2=O)c1 (stereo not given)	i
O=C(Cc1c[nH]c2ccccc12)NC(c1ccccc1)c1ccccc1	i
CCC(C)c1ccc(OCC(=O)Nc2ccc(OC)cc2)c(-n2cnnc2)c1 (stereo not given)	i
COc1ccc(-c2ccnc(-c3nnc(C)n3C(C)C)c2)cc1OC	35.5µM*
N#Cc1ccccc1CN1CCCC1	i
O=C(Nc1ccccc1Br)C1CC2CCC1C2 (stereo not given)	i
CCCN(CCC)c1nc(-c2ccccc2O)nc2ccccc12	i
Cc1nc(CN2CCN(C(=O)NCc3ccccn3)CC2)cs1	i
O=C(Cn1ccn(-c2ccc(F)c(F)c2)c(=O)c1=O)Nc1cccc(Cl)c1	i
COc1cc(NC(=O)CN2C(=O)NC3(CCCCC3)C2=O)cc(OC)c1OC	i
O=C(Nc1ccnn1Cc1cccs1)c1ccc(S(=O)(=O)N2CCCC2)cc1	i
CC(C)NC(=O)Cn1cccc1-c1nc(-c2ccc(Cl)cc2)no1	i
CC(C)c1cc(C(=O)NC2CCN(c3ncccc3C#N)CC2)n(C)n1	22.4µM*
S=C(NCCSc1ccc(Cl)cc1)NC1CC1	i
Cn1nc(C2CCCNC2)c2c(C(=O)NC3CC3)cc(C3CC3)nc21 (stereo not given)	89.1µM*
SMILES	KDM5B inhibitor
N#Cc1ccc(CN2CCC3(COc4ccccc4C(=O)N3)C2)cc1 (stereo not given)	39.8µM*
CCOc1ccc(C(=O)N2CCC(c3nnc(-c4ccccc4OC)o3)CC2)cc1	i
O=C(NC1CC1)c1ccc2nnc(-c3ccc(F)cc3)n2c1	126µM*
CC(Sc1c(Cl)cccc1Cl)C(=O)NC(N)=O (stereo not given)	i
COc1ccc(-c2noc([C@@H](C)NC(=O)c3nc4ccccc4[nH]3)c2C(=O)O)cc1	28.2µM*
COc1ccc(CN2CCC3(C2)NC(=O)c2ccccc2O3)cc1 (stereo not given)	i
O=C(Cn1c(=O)nc(-c2ccccc2)c2ccccc21)NCCc1ccc(Cl)cc1	i
CC(C)CNc1nccc(C2(c3ccccc3Cl)CCNCC2)n1	22.4µM*
C/C(=N/OCc1ccc(C(N)=O)cc1)c1cc2ccccc2o1	i
COc1ccc(OC)c(CNC(=O)c2nccnc2N)c1	i
Cc1cccc(C(=O)NC(C2CC2)C2CC2)n1	i
O=C(COC(=O)c1nc(-c2ccccc2)n(-c2ccccc2)n1)Nc1cc(F)ccc1F	i
O=C(NC1CCCC1)c1csc2ccccc12	i
COc1ccccc1-n1nc(-c2c(C)nc3scc(CC(=O)NCc4ccco4)n3c2=O)cc1C	28.2µM*
COc1ccc(C2c3cccn3CCN2S(=O)(=O)c2c(C)cc(C)cc2C)cc1OC (stereo not given)	i
Cc1nc2c(c(=O)n1C)CCN(C(=O)NCc1ccco1)CC2	i
COc1cc(OC)c(OC)cc1/C=C/C(=O)c1ccc(OC(F)F)cc1	i
Cc1ccc(CN2CC(C(=O)Nc3ccc(C)cn3)CC2=O)cc1 (stereo not given)	i
Cc1ccc(C(=O)N2CCCn3ccnc3C2C(C)C)c(=O)[nH]1 (stereo not given)	i
CN1C(=O)c2cccn2CC1CNC(=O)CCc1ccccc1 (stereo not given)	i
Cc1cc(C)c(C)c(S(=O)(=O)N2CCCc3ccccc32)c1C	i
O=C(Cc1c[nH]c2ccccc12)Nc1ccccc1Cl	i
COc1ccc(-c2nc(-c3c(C)noc3C)cc3cc(CO)oc23)cn1	35.5µM*
O=C(NCCN1CCC(Cc2ccccc2)CC1)C1(CCO)CC12CCOCC2 (stereo not given)	i
COc1ccc(C(C)=O)cc1-c1cccc(C(F)(F)F)c1	i
O=C(O)c1ccc(CNCCCN2CCOCC2)cc1	i
